Source: the supplement of paper PMC12067093, “Discovery and optimisation of a covalent ligand for TRIM25 and its application to targeted protein ubiquitination” (Chemical Science, 2025)
The full data set covers some 21,000 targets. This sample favours those with the largest changes.

Compound: CC1Cc2ccccc2N1C(=O)C1CCCN(C1)C(=O)CCl (mixture of isomers) [TRIM25 ligand 11 (diastereomer mixture)]
Assay: probe-labelled cysteine peptide fold change vs DMSO (competition) (log2 fold change); higher = less target engagement (more negative = stronger competition)
Conditions: THP-1, incubation time: 4 h
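Further: competitive chemoproteomic profiling in live THP-1 cells with an iodoacetamide desthiobiotin (IA-DTB) probe, comparing probe-labelled peptide intensities in compound-treated cells against DMSO-treated controls.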

Chain of UniProt Q9NR30 (Q9NR30 whole entry, looked up): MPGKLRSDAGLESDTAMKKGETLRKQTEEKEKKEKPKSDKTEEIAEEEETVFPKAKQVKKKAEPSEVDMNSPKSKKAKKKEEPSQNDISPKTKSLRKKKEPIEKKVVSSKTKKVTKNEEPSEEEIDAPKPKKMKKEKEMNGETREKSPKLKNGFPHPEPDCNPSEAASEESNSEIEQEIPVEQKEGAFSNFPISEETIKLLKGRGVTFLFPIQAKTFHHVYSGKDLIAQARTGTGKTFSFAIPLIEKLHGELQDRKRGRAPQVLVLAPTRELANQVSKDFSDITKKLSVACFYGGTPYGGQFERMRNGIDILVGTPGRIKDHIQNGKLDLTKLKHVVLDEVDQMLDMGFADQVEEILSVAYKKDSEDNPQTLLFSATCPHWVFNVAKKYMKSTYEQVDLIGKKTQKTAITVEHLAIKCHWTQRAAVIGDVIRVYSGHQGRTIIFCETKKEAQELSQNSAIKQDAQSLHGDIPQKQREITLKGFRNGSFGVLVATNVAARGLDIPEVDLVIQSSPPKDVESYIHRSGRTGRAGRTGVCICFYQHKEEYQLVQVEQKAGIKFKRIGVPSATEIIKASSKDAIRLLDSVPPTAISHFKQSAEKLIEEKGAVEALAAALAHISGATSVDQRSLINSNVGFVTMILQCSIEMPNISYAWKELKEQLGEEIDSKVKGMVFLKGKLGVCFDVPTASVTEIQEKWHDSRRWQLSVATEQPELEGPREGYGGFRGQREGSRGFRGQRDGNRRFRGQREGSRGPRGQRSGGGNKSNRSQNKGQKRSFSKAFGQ
Chain of UniProt Q9ULV4 (Q9ULV4 whole entry, looked up): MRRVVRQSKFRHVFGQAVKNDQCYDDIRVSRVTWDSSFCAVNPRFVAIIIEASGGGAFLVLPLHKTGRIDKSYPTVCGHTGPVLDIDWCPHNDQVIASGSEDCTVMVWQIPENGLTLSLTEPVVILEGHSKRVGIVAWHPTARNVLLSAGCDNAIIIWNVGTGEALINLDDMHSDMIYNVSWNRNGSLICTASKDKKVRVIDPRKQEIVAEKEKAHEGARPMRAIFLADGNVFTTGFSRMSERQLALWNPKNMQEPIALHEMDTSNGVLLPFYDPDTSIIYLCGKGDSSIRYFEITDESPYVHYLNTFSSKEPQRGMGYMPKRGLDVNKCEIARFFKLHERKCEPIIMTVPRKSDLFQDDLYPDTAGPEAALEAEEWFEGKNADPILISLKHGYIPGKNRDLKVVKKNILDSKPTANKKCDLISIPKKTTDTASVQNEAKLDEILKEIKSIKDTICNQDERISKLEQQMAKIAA
Chain of UniProt O75064 (O75064 whole entry, looked up): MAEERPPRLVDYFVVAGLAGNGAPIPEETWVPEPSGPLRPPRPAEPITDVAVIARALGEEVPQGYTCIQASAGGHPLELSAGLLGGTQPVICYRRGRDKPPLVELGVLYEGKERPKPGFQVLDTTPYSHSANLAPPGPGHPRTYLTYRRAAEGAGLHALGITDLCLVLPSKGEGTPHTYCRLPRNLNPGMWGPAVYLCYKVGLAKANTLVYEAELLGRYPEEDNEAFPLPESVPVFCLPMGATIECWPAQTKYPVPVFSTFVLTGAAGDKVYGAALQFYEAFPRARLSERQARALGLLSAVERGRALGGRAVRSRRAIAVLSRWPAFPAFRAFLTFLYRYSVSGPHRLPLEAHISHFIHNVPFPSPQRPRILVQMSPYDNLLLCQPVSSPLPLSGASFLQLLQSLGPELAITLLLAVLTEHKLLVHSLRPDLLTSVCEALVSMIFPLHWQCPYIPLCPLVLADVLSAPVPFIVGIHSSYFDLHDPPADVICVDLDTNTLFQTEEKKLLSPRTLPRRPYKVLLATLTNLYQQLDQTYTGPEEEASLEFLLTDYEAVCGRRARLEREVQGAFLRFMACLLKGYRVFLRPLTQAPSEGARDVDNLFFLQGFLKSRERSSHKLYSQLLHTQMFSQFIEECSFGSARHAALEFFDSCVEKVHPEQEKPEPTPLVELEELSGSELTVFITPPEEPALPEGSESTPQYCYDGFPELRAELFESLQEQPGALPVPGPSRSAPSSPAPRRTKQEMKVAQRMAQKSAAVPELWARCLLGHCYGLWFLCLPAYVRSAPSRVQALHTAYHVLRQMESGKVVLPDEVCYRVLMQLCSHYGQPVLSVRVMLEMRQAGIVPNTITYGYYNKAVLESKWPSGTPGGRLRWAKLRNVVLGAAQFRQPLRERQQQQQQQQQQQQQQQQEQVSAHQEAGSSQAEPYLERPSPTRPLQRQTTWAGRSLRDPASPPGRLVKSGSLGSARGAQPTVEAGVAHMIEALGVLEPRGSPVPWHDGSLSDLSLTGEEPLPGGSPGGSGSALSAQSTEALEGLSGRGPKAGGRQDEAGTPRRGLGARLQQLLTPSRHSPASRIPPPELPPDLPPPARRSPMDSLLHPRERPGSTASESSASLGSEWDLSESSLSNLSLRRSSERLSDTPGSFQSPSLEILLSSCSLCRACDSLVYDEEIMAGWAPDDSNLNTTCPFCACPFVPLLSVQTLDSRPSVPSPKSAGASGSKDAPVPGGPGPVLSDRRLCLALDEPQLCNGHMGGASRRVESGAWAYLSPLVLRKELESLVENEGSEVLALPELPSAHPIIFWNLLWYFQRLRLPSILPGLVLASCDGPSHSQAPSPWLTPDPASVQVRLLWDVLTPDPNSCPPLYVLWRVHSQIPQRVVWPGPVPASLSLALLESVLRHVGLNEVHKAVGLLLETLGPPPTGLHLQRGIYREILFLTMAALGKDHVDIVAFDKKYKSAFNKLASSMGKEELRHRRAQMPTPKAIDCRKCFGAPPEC
Chain of UniProt P35221 (P35221 whole entry, looked up): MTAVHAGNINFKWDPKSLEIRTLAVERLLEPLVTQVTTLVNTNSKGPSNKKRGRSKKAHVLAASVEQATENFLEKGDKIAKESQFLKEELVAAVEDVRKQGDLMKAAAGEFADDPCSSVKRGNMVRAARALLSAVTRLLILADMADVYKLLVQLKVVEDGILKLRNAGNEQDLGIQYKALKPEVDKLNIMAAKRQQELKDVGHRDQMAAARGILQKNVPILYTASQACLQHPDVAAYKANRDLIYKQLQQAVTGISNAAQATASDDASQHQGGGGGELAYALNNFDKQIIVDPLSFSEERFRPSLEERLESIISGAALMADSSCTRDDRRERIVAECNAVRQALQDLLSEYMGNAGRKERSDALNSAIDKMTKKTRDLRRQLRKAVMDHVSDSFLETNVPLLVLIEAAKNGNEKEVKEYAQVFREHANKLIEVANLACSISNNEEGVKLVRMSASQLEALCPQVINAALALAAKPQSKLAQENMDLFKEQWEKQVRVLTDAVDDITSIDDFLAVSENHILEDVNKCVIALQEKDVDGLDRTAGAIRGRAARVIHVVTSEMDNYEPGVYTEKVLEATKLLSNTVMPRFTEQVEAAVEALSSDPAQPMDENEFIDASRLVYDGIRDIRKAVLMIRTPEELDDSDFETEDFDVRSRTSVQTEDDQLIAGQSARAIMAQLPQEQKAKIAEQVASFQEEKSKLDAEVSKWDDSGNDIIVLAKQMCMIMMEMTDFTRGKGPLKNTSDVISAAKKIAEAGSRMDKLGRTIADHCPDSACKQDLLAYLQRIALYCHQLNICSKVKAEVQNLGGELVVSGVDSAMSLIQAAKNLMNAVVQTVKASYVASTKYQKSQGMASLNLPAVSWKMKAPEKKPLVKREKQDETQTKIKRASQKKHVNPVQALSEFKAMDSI
Chain of UniProt Q9H773 (Q9H773 whole entry): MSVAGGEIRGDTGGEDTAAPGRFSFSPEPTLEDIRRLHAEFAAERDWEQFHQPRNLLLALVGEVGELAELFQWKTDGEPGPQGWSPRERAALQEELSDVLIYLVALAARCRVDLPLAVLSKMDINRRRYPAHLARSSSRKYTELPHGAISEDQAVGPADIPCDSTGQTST
Chain of UniProt P31146 (P31146 whole entry, looked up): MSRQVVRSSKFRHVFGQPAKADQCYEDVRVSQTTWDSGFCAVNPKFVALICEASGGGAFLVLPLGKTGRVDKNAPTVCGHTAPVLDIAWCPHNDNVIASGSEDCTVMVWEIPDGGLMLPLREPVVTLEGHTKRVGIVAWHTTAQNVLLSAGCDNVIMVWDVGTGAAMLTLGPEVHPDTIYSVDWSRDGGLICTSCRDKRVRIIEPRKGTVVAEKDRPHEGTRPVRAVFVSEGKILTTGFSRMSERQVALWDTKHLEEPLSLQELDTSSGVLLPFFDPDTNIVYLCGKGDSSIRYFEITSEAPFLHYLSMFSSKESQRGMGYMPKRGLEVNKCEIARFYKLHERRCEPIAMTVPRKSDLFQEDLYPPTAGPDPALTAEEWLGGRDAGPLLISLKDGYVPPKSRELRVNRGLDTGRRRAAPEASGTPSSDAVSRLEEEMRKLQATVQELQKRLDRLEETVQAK
Chain of UniProt Q96SD1 (Q96SD1 whole entry, looked up): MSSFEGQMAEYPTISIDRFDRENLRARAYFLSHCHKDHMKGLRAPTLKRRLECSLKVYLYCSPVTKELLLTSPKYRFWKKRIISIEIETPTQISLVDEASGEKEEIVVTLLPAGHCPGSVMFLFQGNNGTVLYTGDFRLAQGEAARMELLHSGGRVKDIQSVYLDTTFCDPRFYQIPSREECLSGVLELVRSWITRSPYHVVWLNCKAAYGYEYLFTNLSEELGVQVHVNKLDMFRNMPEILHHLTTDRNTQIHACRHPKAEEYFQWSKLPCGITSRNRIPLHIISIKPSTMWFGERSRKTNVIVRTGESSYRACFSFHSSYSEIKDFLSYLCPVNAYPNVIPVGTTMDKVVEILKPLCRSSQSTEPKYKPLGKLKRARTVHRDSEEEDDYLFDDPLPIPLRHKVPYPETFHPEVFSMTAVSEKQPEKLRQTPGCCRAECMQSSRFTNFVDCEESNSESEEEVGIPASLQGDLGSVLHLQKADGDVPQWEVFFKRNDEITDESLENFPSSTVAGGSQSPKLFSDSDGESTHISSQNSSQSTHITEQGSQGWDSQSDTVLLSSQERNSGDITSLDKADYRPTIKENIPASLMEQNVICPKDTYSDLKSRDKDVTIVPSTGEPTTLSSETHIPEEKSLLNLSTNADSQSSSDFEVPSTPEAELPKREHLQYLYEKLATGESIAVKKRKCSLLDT

| Target | probe-labelled cysteine peptide fold change (10 µM) | probe-labelled cysteine peptide fold change (50 µM) |
| --- | --- | --- |
| CORO7_P57737_75_VAHLGCHSDLVTDLDFSPFDDFLLATGSADR (UniProt P57737) | 0.031 | 0.0305 |
| DNAJC2_Q99543_276_TLVDNAYSCDPR (UniProt Q99543) | -0.0127 | -0.0992 |
| CRYL1_Q9Y2S2_141_QCIVAHPVNPPYYIPLVELVPHPETAPTTVDR (UniProt Q9Y2S2) | 0.0328 | -0.0222 |
| DIAPH1_O60610_964_LQFSEQVENIKPEIVSVTAACEELR (UniProt O60610) | 0.176 | 0.06 |
| CPSF4_O95639_162_RVICVNYLVGFCPEGPSCK (UniProt O95639) | -0.292 | 0.0715 |
| CORO1C_Q9ULV4_39_VTWDSSFCAVNPR (UniProt Q9ULV4) | 0.0602 | -0.0375 |
| DCTN1_Q14203_677_YEHALSQCSVDVYKK (UniProt Q14203) | -0.0153 | 0.149 |
| DLEC1_Q9Y238_256_LEDSCR (UniProt Q9Y238) | 0.892 | 0.979 |
| DGKZ_Q13574_876_EASVPLGTVVVPGDSDLELCR (UniProt Q13574) | 0.514 | 0.581 |
| COX6B1_P14854_54_GGDISVCEWYQR (UniProt P14854) | -0.188 | -0.269 |
| DLGAP5_Q15398_129_YRPDMPCFLLSNQNAVK (UniProt Q15398) | -0.299 | -0.594 |
| DNAJA1_P31689_271_RGEDLFMCMDIQLVEALCGFQK (UniProt P31689) | -0.021 | 0.281 |
| CRYBG1_Q9Y4K1_594+609_EVQLPTCHSNEPEVVSVASCAPPQEEVLGNEHSHCTAELAAK (UniProt Q9Y4K1) | -0.0918 | -0.248 |
| DUSP23_Q9BVJ7_95_GEAVGVHCALGFGR (UniProt Q9BVJ7) | -0.00709 | 0.14 |
| DYNC1H1_Q14204_1977_MLSAVSQQVQCIQEALREHSNPNYDK (UniProt Q14204) | -0.708 | -0.193 |
| DENND4B_O75064_180_GEGTPHTYCR (UniProt O75064) | 0.0109 | 0.131 |
| DDX60L_Q5H9U9_502_CHVDEQSR (UniProt Q5H9U9) | -0.013 | -0.526 |
| CPSF3_Q9UKF6_223_FCNTVHDIVNR (UniProt Q9UKF6) | -0.0667 | -0.11 |
| DIP2A_Q14689_543_ALTQACGYSEAETLTNVLDFKR (UniProt Q14689) | 0.205 | 0.286 |
| CPT2_P23786_512_CSEAFVREPSR (UniProt P23786) | -0.197 | -0.0581 |
| DHX37_Q8IY37_486_MLPAGGILVFLTGQAEVHALCR (UniProt Q8IY37) | 0.281 | 0.563 |
| DDX21_Q9NR30_539_TGVCICFYQHK (UniProt Q9NR30) | -0.0402 | -0.0081 |
| DHX9_Q08211_608+612_KDKDDDGGEDDDANCNLICGDEYGPETR (UniProt Q08211) | -0.128 | -0.345 |
| CSMD2_Q7Z408-3_2_CDAHLR (UniProt Q7Z408) | -0.56 | -0.972 |
| CUL4B_Q13620_248_YNLEELYQAVENLCSYK (UniProt Q13620) | 0.033 | 0.163 |
| DHX37_Q8IY37_616_LCVVATNVAETSLTIPGIK (UniProt Q8IY37) | -0.0366 | 0.0989 |
| DUS3L_Q96G46_396_TVEVDFVDINVGCPIDLVYKK (UniProt Q96G46) | -0.169 | -0.11 |

| Target | probe-labelled cysteine peptide fold change (10 µM) | probe-labelled cysteine peptide fold change (50 µM) |
| --- | --- | --- |
| DBNL_Q9UJU6_97_KGACASHVSTMASFLK (UniProt Q9UJU6) | -0.0713 | -0.568 |
| DIDO1_Q9BTC0_1449_MCADVR (UniProt Q9BTC0) | -0.0543 | -0.242 |
| CORO1A_P31146_332_RGLEVNKCEIAR (UniProt P31146) | -0.603 | -0.342 |
| CPNE2_Q96FN4_265_DSVPLEFECINPK (UniProt Q96FN4) | -0.22 | -0.165 |
| CTSH_P09668_272_TGIYSSTSCHK (UniProt P09668) | 0.223 | -0.279 |
| CRYBG1_Q9Y4K1_581+609_EVQLPTCHSNEPEVVSVASCAPPQEEVLGNEHSHCTAELAAK (UniProt Q9Y4K1) | 0.00451 | -0.813 |
| DDB2_Q92466_322_VYSASQWDCPLGLIPHPHR (UniProt Q92466) | 0.0907 | -0.0149 |
| CTNNA2_P26232_792_IALYCHQLNICSK (UniProt P26232) | -0.0111 | 0.118 |
| DHX37_Q8IY37_766_LSCPITALGR (UniProt Q8IY37) | -0.0635 | 0.0316 |
| DMXL2_Q8TDJ6_62_HGNIQVSCVECSNQQGR (UniProt Q8TDJ6) | -0.159 | -0.593 |
| DAZAP1_Q96EP5_63_DPNCVGTVLASR (UniProt Q96EP5) | 0.186 | 0.402 |
| CRELD1_Q96HD1_229_CSGPEESNCLQCK (UniProt Q96HD1) | 0.0143 | -0.197 |
| DPYSL2_Q16555_439_THNSSLEYNIFEGMECR (UniProt Q16555) | 0.0805 | -0.109 |
| DDX24_Q9GZR7_599_SLVFANSISCIK (UniProt Q9GZR7) | 0.479 | 0.567 |
| DDX42_Q86XP3_333_ELEPGDGPIAVIVCPTR (UniProt Q86XP3) | 0.0933 | 0.0408 |
| CRIP2_P52943_150_DWHRPCLR (UniProt P52943) | 0.642 | -0.0653 |
| DSN1_Q9H410_191_CFEDSNGK (UniProt Q9H410) | 0.115 | 0.0971 |
| DMRT1_Q9Y5R6_105_CNLIAER (UniProt Q9Y5R6) | 1.19 | 0.0204 |
| DECR2_Q9NUI1_22_HLFCPDLLR (UniProt Q9NUI1) | 0.0413 | -0.0816 |
| CRIP1_P50238_56_TLTSGGHAEHEGKPYCNHPCYAAMFGPK (UniProt P50238) | -0.889 | -1.02 |
| CRYZL1_O95825_177_VISTACSLEDK (UniProt O95825) | 0.0726 | 0.107 |
| DOK3_Q7L591_493_KGPAPCDRP (UniProt Q7L591) | -0.0118 | 0.0304 |
| DUSP3_P51452_171_EIGPNDGFLAQLCQLNDR (UniProt P51452) | -0.408 | -0.0736 |
| DOK3_Q7L591_323_LPELTRPQPCPLPR (UniProt Q7L591) | 0.463 | -0.185 |
| CRYBG1_Q9Y4K1_1404_ISSVQPICLDSFTGPR (UniProt Q9Y4K1) | 0.199 | -0.0158 |
| DECR2_Q9NUI1_53_HGCHTVIASR (UniProt Q9NUI1) | 0.317 | 0.574 |
| DCAF10_Q5QP82_412_NSLEVVTPEVLGESDHGNCITSLQLHPK (UniProt Q5QP82) | 0.152 | -0.291 |

| Target | probe-labelled cysteine peptide fold change (10 µM) | probe-labelled cysteine peptide fold change (50 µM) |
| --- | --- | --- |
| DUS3L_Q96G46_358_RHQCEDIFGVQLEGAFPDTMTK (UniProt Q96G46) | 0.0341 | 0.0134 |
| CTSB_P07858_93_EQWPQCPTIK (UniProt P07858) | -0.026 | -0.172 |
| DOCK8_Q8NF50_590_IQFMCGEDASNAMPVIFGK (UniProt Q8NF50) | -0.02 | 0.209 |
| DDX28_Q9NUL7_360_LHCIMPHVK (UniProt Q9NUL7) | -0.061 | 0.0889 |
| DENND3_A2RUS2_1094_DTSTSFLAFQLLPEEEQLWAACAGR (UniProt A2RUS2) | 1.22 | -0.0979 |
| DDX56_Q9NY93_185_SLLCHLPR (UniProt Q9NY93) | 0.556 | 0.332 |
| DARS2_Q6PI48_202_MREYLCNLHGFVDIETPTLFKR (UniProt Q6PI48) | -0.272 | -0.129 |
| DCAF10_Q5QP82_213_TLSEAHEDCVNNIR (UniProt Q5QP82) | 0.0726 | -0.0884 |
| CUL4B_Q13620_297_CWQNHCR (UniProt Q13620) | 0.0567 | 0.295 |
| DDX41_Q9UJV9_540_ACDESVLMDLK (UniProt Q9UJV9) | -0.0247 | -0.111 |
| DTWD2_Q8NBA8_143_FSEERDPELSTVCR (UniProt Q8NBA8) | 0.148 | 0.0336 |
| DCTPP1_Q9H773_110_CRVDLPLAVLSK (UniProt Q9H773) | -0.361 | -0.184 |
| DCP2_Q8IU60_391_KLQDNFETDAVYDLPSSSEDQLLEHAEGQPVACNGHCK (UniProt Q8IU60) | -0.209 | -0.464 |
| CTNNA1_P35221_772_TIADHCPDSACK (UniProt P35221) | -0.0482 | -0.0902 |
| DDX59_Q5T1V6_208_QQLGILVQGQEVTRPIIDFEHCSLPEVLNHNLKK (UniProt Q5T1V6) | -0.239 | -0.182 |
| DOK3_Q7L591_133_LADCVSVLPADGESCPR (UniProt Q7L591) | 0.0537 | 0.00634 |
| DDX3X_O00571_128_WCDKSDEDDWSK (UniProt O00571) | -0.422 | -0.388 |
| DCLRE1C_Q96SD1_34_AYFLSHCHK (UniProt Q96SD1) | 0.0604 | -0.0702 |
| DAXX_Q9UER7_106_AHSLFLASAEFCNILSR (UniProt Q9UER7) | 0.442 | 1.38 |
| DDX46_Q7L014_501_RGAEIIVCTPGR (UniProt Q7L014) | 0.161 | 0.296 |
| DNAJB14_Q8TBM8_77_KPSGSGDQSKPNCTK (UniProt Q8TBM8) | -0.262 | -0.569 |
| DDX42_Q86XP3_382_ALQEGAEIVVCTPGR (UniProt Q86XP3) | 0.0737 | 0.0996 |
| CUL2_Q13617_103_GADYMDCLYR (UniProt Q13617) | 0.191 | 0.129 |
| DDX58_O95786_428_NTDEALDYICK (UniProt O95786) | 0.0328 | 0.169 |
| CTSZ_Q9UBR2_179_ECHAIR (UniProt Q9UBR2) | -0.116 | 0.567 |
